# MITF primary: MITF inhibitors, primary screen, biochemical, AlphaScreen, human; AlphaScreen MITF homodimerization, bead proximity signal; inhibition, % at 2.6 µM; 650,000 compounds, 0.91% hits; in the data active = inhibition above about 50%
# Target sequence (O75030 whole entry, looked up): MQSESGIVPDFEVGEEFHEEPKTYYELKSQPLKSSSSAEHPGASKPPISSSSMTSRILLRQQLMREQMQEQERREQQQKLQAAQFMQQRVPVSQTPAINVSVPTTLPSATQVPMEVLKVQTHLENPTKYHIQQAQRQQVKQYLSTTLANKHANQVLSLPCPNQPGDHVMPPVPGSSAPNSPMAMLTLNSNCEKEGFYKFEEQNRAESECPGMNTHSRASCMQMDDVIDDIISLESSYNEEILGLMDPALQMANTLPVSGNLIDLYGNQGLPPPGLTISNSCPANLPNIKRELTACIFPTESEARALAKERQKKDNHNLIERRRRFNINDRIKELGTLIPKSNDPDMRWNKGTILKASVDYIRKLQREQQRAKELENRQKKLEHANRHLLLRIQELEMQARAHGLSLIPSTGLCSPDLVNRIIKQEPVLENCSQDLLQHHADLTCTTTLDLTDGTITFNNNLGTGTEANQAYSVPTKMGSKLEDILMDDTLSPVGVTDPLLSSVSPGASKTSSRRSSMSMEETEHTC
# TEAD-YAP inh: TEAD-YAP interaction inhibition, primary screen, TEAD-YAP interaction inhibitor project, luminescence, HEK-TIYL cells | TEAD-Gal4/YAP UAS-luciferase luminescence | inhibition, % at 9.12 µM | 640,000 compounds, 1.4% hits | AID 1259422, 2018; in the data active = inhibition above about 32%
# FBW7 act: FBW7 E3 ligase activators, primary screen, biochemical, AlphaScreen, human | normalized activity (activation), % at 26.1 µM | F-box/WD repeat-containing protein 7 (Homo sapiens), Q969H0 | AlphaScreen FBW7–phospho-cyclin E peptide binding, activator screen | 650,000 compounds, 0.13% hits; in the data active = normalized activity above about 1.9%;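 also: purified mutant Fbw7 with reduced substrate affinity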
# GPR151 activ: activators of human GPR151, primary screen, cell-based, PathHunter beta-arrestin, luminescence. G-protein coupled receptor 151 (Homo sapiens), Q8TDV0. PathHunter beta-arrestin GPR151 cells. activation, % at 11.2 µM. 650,000 compounds, 1% hits; in the data active = activation above about 4.9%
# A number is an active result; i = inactive; nt = not tested or not shown; ! = not active in a repeat. Sampled rows, rich in hits. Any-hit rate of the full collection: about 3.5%.
SMILES,MITF primary,TEAD-YAP inh,FBW7 act,GPR151 activ
CCOC(=O)c1[nH]c(C)c(C(=O)Nc2ccc(Br)cc2F)c1C,i,i,i,i
CC(C)COC(=O)c1ccc(NC(=O)c2ccncc2)cc1,i,32.6,i,i
CCCCOC(=O)c1cccc(NC(=O)COc2ccc(Cl)cc2Cl)c1,i,57,i,i
Cc1sc(NC(=O)CN(C(=O)c2cccc(F)c2)C2CCCCC2)c(C(N)=O)c1C,i,i,i,i
O=C(Nc1ccc(N2CCCCC2)cc1)c1ccccc1F,i,70,i,i
CC(=O)c1cccc(-c2nc(NCCCN3CCCC3=O)c3ncn(C(C)C)c3n2)c1,i,44,i,i
COc1ccc(-c2nc3ccccc3c(=O)n2NC(=O)c2ccccc2[N+](=O)[O-])cc1OC,i,i,i,i
CCC(C)NCCOCCOc1ccc(C)cc1 (configuration not stated),i,i,i,i
Cc1ccc(NC(=O)C(C)Sc2nnc(N)s2)cc1 (configuration not stated),i,i,i,i
COc1ccc(OC)c(CNS(=O)(=O)c2ccc3c(c2)oc(=O)n3C)c1,i,i,i,i
COc1cc(C(=O)N(C)Cc2ccccc2)cc(OC)c1OC,i,i,i,i
Cc1cc(C)nc(SCC(=O)OCC(=O)c2ccc3c(c2)NC(=O)CO3)n1,i,i,i,i
CCOC(=O)C1CCN(C(=O)/C=C/c2ccccc2)CC1,i,i,i,i
N#Cc1nc(COc2ccc(Br)cc2)oc1NCc1ccco1,i,i,22.9,i
O=S1(=O)CCC(NC(=S)Nc2ccc(OC(F)F)cc2)C1 (configuration not stated),i,40.7,i,i
Fc1ccc(-n2ncc3c(N4CCOCC4)ncnc32)cc1,i,76.9,i,i
N=C(N)c1ccc(OCCCCCOc2ccc(C(=N)N)cc2)cc1,i,44!,i,i
CCOC(=O)CNC(=O)CSc1nc2sc3c(c2c(=O)[nH]1)CCC(C)C3 (configuration not stated),i,89.1,i,i
CC1CCCN(c2csc3ccccc3c2=O)C1 (configuration not stated),i,i,1.9,i
O=C(COc1ccc(Br)cc1)OCc1ccccc1,i,i,1.9,i
CCCc1ccc(-c2ccc(OC(=O)C3CCCCC3)cc2)nc1,i,73,i,i
NC(=O)c1ccc(NC(=O)CSc2nnc(-c3ccc(Cl)cc3)n2N)cc1,i,i,i,i
Nc1ccc2sc3ccccc3c(=O)c2c1,i,i,2.1,i
COc1ccc(OC)c(CN2CCN(C(=O)c3c(OC)cccc3OC)CC2)c1,i,i,i,i
CC(C)(C)c1ccc(OCCSc2nc3ccccc3n2CC(N)=O)cc1,i,48,i,i
SMILES,MITF primary,TEAD-YAP inh,FBW7 act,GPR151 activ
COc1ccc(NC(=O)c2scc3c2CCCC3)cc1,i,40.3,i,i
CCc1nnc(NC(=O)c2c(Cl)cccc2Cl)s1,i,i,i,i
CCc1c(C)nc2ncnn2c1NCCc1ccc(OC)cc1,i,66,i,i
CCN(/C=N/S(=O)(=O)c1ccccc1)CC,i,i,i,i
COc1ccc(Cl)cc1NC(=O)CN1C(=O)CSCC1=O,i,i,i,i
COc1ccc(C(=O)N/N=C/c2cccc(OC)c2O)cc1,i,i,i,i
Cc1ccnc(NC(=O)CSc2nnc3c4ccccc4n(CCc4ccccc4)c3n2)c1,i,35,i,i
CCOC(=O)C(O)(c1ccc2nc(NC(=O)Nc3ccccc3)sc2c1)C(F)(F)F (configuration not stated),i,i,i,i
Fc1cc(-c2nc(Nc3ccc(N4CCOCC4)cc3)ncc2F)cc(N2CCOCC2)c1,i,i,i,i
COc1cccc(CN2CCN(S(=O)(=O)c3ccccc3)CC2)c1OC,i,i,i,i
Cc1cccc(NC(=O)c2cc([N+](=O)[O-])ccc2Cl)c1O,i,32.8,i,i
COc1ccc(C2CC(=O)n3c(nc4ccccc43)N2)cc1 (configuration not stated),i,i,i,i
O=C1/C(=C/c2ccncc2)CCC/C1=C\c1ccncc1,i,59.0,i,i
C#C[C@]1(O)CC[C@H]2[C@@H]3CCc4cc(O)ccc4[C@H]3CC[C@@]21C,i,nt,i,i
c1nc(N2CCOCC2)c2sc3nc(N4CCCCC4)c4c(c3c2n1)CCCC4,i,i,i,i
O=C1CC(N2CCN(C/C=C/c3ccccc3)CC2)C(=O)N1c1ccc(Cl)c(Cl)c1 (configuration not stated),i,i,i,i
O=C1OC(c2ccc(Cl)c([N+](=O)[O-])c2)=N/C1=C/c1cccc(Cl)c1,i,i,i,i
CCC(Sc1nc2cc(OC)c(OC)cc2c2nc(C)nn12)C(=O)NCc1ccco1 (configuration not stated),i,i,i,i
O=S(=O)(NCc1ccc2c(c1)OCO2)c1ccc(Cc2ccc(S(=O)(=O)NCc3ccc4c(c3)OCO4)cc2)cc1,i,38,i,i
O=C(N1CCN(c2ccccc2F)CC1)N1c2ccccc2Sc2ccccc21,i,63.6,i,i
CC(C)COCc1ccc(O)c2ncccc12,59,i,i,i
Cc1cc(OCC(=O)Nc2ccccn2)ccc1Cl,i,64,i,i
CC1=C(C(=O)OCCOC(C)C)C(c2ccc(Cl)c(Cl)c2)NC(=O)N1 (configuration not stated),i,i,i,i
O=C1C(=O)N(CCN2CCOCC2)C(c2ccc(F)cc2)/C1=C(\O)c1ccc(F)cc1 (configuration not stated),i,i,i,i
COc1ccc(C2(C(=O)N3CCC(Nc4nc5c(c(=O)[nH]4)CCC5)CC3)CC2)cc1,i,i,1.9,i
SMILES,MITF primary,TEAD-YAP inh,FBW7 act,GPR151 activ
CC[C@]1(O)C[C@H]2CN(CCc3c([nH]c4ccccc34)[C@H](C)[C@H]2c2cc3c(cc2OC)N(C=O)[C@H]2[C@@](O)(C(=O)OC)[C@H](C)[C@]4(CC)C=CCN5CC[C@]32[C@@H]54)C1,i,56,i,i
CCCCC(=O)Nc1ccc(C(=O)OCCC)cc1,i,i,i,i
CCN1C(=O)/C(=C\c2cc(C)n(-c3ccccc3C)c2C)C(C(=O)OC)=C1C,i,i,i,i
O=C(Nc1cccc(I)c1)c1ccc(Cl)c([N+](=O)[O-])c1,i,33,i,i
COc1ccc(C2C(C#N)=C(N)Oc3c2sc2ccccc32)cc1OC (configuration not stated),i,56,i,i
O=C(Nc1ccc(-c2ccc([N+](=O)[O-])cc2)cc1)C1CC1,i,i,i,i
COC(=O)CC(C)(C)/C(C)=N/NS(=O)(=O)c1ccc(C)cc1,i,i,i,i
COC(=O)c1ccc(C)c(NS(=O)(=O)c2ccc3c(c2)OCCO3)c1,i,57.0,i,i
CCOC(=O)N1CCC(=NNc2ccc(Cl)c(C(=O)O)c2)CC1,i,i,i,i
O=C(CSc1nc2cc(C(=O)NCC3CCCO3)ccc2c(=O)n1CC1CCCO1)NC1CCCCC1 (configuration not stated),i,i,i,i
NC(=S)N/N=C/c1cc([N+](=O)[O-])ccc1O,100.1,i,i,i
COc1ccc(N2Cc3ccccc3C2=O)cc1,i,66,i,i

# Screens deposited in PubChem by The Scripps Research Institute Molecular Screening Center.
